According to PubChem BioAssay:

target: Focal adhesion kinase 1 (Homo sapiens) (UniProt Q05397); assay: PTK2 protein binding on printed compound slides – biochemical, small-molecule microarray, 635/667 nm fluorescence, BSA, DTT, primary screen (AID 1130); conditions: 635 nm fluorescence, higher = more signal;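 also: composite of spot emission at 667 nm and signal to noise over triplicate slides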
Sequence (Q05397 whole entry, looked up): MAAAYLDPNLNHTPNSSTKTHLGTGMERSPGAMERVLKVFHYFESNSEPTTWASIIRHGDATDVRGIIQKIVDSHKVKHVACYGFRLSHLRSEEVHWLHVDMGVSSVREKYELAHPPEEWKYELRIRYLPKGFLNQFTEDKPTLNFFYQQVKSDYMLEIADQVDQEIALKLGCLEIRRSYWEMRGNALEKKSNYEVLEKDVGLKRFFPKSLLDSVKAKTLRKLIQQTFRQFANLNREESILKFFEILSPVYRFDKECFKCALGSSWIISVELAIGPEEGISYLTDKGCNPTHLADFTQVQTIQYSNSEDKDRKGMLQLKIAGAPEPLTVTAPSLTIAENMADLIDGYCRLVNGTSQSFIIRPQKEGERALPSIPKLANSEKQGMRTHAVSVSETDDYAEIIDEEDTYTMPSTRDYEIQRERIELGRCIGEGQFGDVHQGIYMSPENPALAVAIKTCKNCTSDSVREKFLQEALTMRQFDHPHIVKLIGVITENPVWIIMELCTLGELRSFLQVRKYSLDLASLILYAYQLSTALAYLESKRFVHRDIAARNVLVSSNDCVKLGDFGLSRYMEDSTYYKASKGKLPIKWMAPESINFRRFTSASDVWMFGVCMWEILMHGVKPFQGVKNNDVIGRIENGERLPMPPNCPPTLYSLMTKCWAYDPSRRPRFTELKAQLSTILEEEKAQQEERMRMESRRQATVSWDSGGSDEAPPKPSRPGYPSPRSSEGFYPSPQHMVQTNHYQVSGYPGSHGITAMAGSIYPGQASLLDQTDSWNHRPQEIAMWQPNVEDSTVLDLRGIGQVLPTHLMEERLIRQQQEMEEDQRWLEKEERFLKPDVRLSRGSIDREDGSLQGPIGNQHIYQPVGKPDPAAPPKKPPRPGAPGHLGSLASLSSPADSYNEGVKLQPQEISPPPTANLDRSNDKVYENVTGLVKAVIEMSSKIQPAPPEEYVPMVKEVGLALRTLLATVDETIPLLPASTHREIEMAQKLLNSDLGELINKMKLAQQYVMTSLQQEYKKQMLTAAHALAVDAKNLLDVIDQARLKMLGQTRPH

Q: With CC(C)N1CC=CC23O[C@@H]4C=CCOC(=O)[C@@H]4[C@H]2C(=O)N(CCCCCO)[C@@H]3C1=O (stereo not given in full) as the molecule, how does the composite z-score read?
A: The composite z-score was 0.345.

Q: [N-]=[N+]=Nc1ccccc1C[C@@]1(C(=O)N2CCCCC2)N=C(c2ccc(OCCCO)cc2)O[C@@H]1c1ccccc1 was tested. Which composite z-score did it give?
A: Its composite z-score is 0.98.

Q: OCC1C=C(/C=C/c2ccccc2)CN1Cc1ccccc1Br (stereo not given) was tested. Which composite z-score did it give?
A: Its composite z-score is -0.18.

Q: For C=CC[C@@]1(C(=O)N2CCCCC2)N=C(c2ccc(OCCCO)cc2)O[C@@H]1c1ccccc1N=[N+]=[N-], which composite z-score is on record?
A: Its composite z-score is 0.407.

Q: For CO[C@H]1O[C@H](CO)[C@@H](OC(=O)Nc2ccc(Oc3ccccc3)cc2)[C@H](OC(=O)Nc2ccc3c(c2)OCO3)[C@@H]1OC(=O)Nc1ccc2c(c1)OCO2, which composite z-score is on record?
A: The composite z-score was 0.653.

Q: With COCCOC(=O)N1C(=O)[C@@]2(c3ccccc31)[C@H](C(=O)N1CCc3cc(OC)c(OC)cc3C1)[C@H]1C(=O)O[C@H](c3ccccc3)[C@H](c3ccccc3)N1[C@@H]2c1ccc(O)cc1 as the molecule, how does the composite z-score read?
A: Its composite z-score is 0.381.

Q: For CCCCC(=C=CC[C@@H](O)c1cccc(OCCO)c1)C[C@@H](O)c1ccccn1, which composite z-score is on record?
A: The composite z-score was -0.204.

Q: With CCOC(=O)C[C@H]1[C@H](OC(=O)c2cc3ccccc3oc2=O)[C@@H](NC(=O)CC(C)C)c2cc(OCCCO)ccc2N1C(=O)c1ccccc1 as the molecule, how does the composite z-score read?
A: The composite z-score was 0.399.

Q: Which composite z-score does the source give for CC(C)(C)OC(=O)CC[C@@]1(C(=O)N2CCCCC2)N=C(c2ccc(OCCCO)cc2)O[C@@H]1c1ccccc1 here?
A: The composite z-score was 0.744.

Q: How did the composite z-score turn out when Cc1ccc(S(=O)(=O)N2C[C@@H](C(=O)O)[C@H](Sc3ccccc3)C[C@H]2c2ccccc2)cc1 was run?
A: The composite z-score was 1.07.

Q: How did the composite z-score turn out when O=C1[C@H]2C=C(Br)[C@H](C[C@@H]2OCCCCCCO)[C@@]12CO2 was run?
A: Its composite z-score is -0.191.

Q: COc1ccc(C(=O)Nc2cccc(CN3C(=O)[C@]4(O[C@H](CCn5cc(CCO)nn5)[C@@H]([Si](C)(C)c5ccc(OC)cc5)[C@@H]4C)c4ccccc43)c2)cc1 was tested. Which composite z-score did it give?
A: Its composite z-score is 0.258.

Q: How did the composite z-score turn out when C=C[C@H](C)[C@@H](OC(=O)Nc1ccc(SC)cc1)c1ccc(O)c2ccccc12 was run?
A: Its composite z-score is 0.183.

Q: For COCCOC(=O)N1C(=O)[C@@]2(c3cc(C#CC4(O)CCCCCC4)ccc31)[C@H](C(=O)Nc1nc3ccccc3s1)[C@H]1C(=O)O[C@H](c3ccccc3)[C@H](c3ccccc3)N1[C@@H]2c1ccccc1OCCO, which composite z-score is on record?
A: The composite z-score was 0.823.

Q: C=CCC(OC(C)=O)[C@@H]1[C@@H](N(Cc2ccc(-c3ccccc3)cc2)C(=O)Cc2ccc(F)cc2)c2cc(OCCCO)ccc2N1C(=O)c1ccc2ccccc2c1 (stereo not given in full) was tested. Which composite z-score did it give?
A: Its composite z-score is 0.16.

Q: Which composite z-score does the source give for CN(C)CCCC[C@@H]1NC(=O)[C@H]2C[C@@H](C(=O)NCCCCCN)[C@@H](c3cccc(OCCO)c3)N2C1=O here?
A: Its composite z-score is 0.297.

Q: How did the composite z-score turn out when C=CC[C@]1(C(=O)NCc2ccccc2)N=C(c2ccc(OCCCO)cc2)O[C@H]1c1ccccc1CN=[N+]=[N-] was run?
A: The composite z-score was 0.112.

Q: Which composite z-score does the source give for O=C(CS)NCCCCCNC(=O)[C@@H]1C[C@@H]2C(=O)NCC(=O)N2[C@@H]1c1ccc(O)cc1 here?
A: Its composite z-score is 0.393.

Q: With C=CCC(OC(C)=O)[C@@H]1[C@@H](N(Cc2ccc(-c3cccc(C(F)(F)F)c3)o2)C(=O)c2cccc3ccccc23)c2cc(OCCCO)ccc2N1C(=O)Cc1ccc2ccccc2c1 (stereo not given in full) as the molecule, how does the composite z-score read?
A: Its composite z-score is 0.172.

Q: How did the composite z-score turn out when C=CCC(OC(C)=O)[C@@H]1[C@@H](N(Cc2ccc(-c3cccc(C(F)(F)F)c3)o2)C(=O)Cc2ccc(OC)cc2)c2cc(OCCCO)ccc2N1C(=O)c1ccc2ccccc2c1 (stereo not given in full) was run?
A: The composite z-score was -0.198.

Q: CC(C)CN1C(=O)[C@@]2(c3ccc([N+](=O)[O-])cc3)CC(=O)N(C3CCCCC3)[C@@H]2c2ccc(CO)cc21 was tested. Which composite z-score did it give?
A: Its composite z-score is -0.0035.

Q: Which composite z-score does the source give for O=C1C2C=CC(C(O)C=Cc3ccc([N+](=O)[O-])cc3)N(n3cnnc3)C2C(=O)N1Cc1ccccc1 (stereo not given) here?
A: Its composite z-score is 0.376.

Q: O=C1O[C@H](c2ccccc2)[C@H](c2ccccc2)N2[C@H]1[C@@H](C(=O)NC[C@H](O)c1ccccc1)[C@]1(C(=O)Nc3ccc(C#CC4=CCCCC4)cc31)[C@H]2c1ccccc1OCCO was tested. Which composite z-score did it give?
A: Its composite z-score is 0.661.

Q: Which composite z-score does the source give for O=C1NC(=O)C2C1C=CC(C(O)c1ccc(I)cc1)N2Nc1ccc(Cl)cc1Cl (stereo not given) here?
A: The composite z-score was 0.741.

Q: How did the composite z-score turn out when CC(C)CCC[C@@H](C)[C@H]1CC[C@@]2(C)C3=C(CC[C@]12C)[C@@]1(C)CC[C@H](OC(=O)c2ccc(C(F)(F)F)nc2)C(C)(C)C1CC3 (stereo not given in full) was run?
A: Its composite z-score is 0.251.

Q: How did the composite z-score turn out when CC(C)(C)OC(=O)CC[C@]1(C(=O)NCCN2CCOCC2)COC(c2ccc(OCCCO)cc2)=N1 was run?
A: Its composite z-score is 0.436.

Q: For CN1C(=O)C2C=CC(C(O)c3ccccc3)N(N3CCCCC3)C2C1=O (stereo not given), which composite z-score is on record?
A: The composite z-score was 0.352.

Q: Which composite z-score does the source give for CC[C@@H]1C=C(C(=O)O)[C@H](c2cccc3ccccc23)N1S(=O)(=O)c1ccc(C)cc1 here?
A: The composite z-score was 1.39.

Q: With C=CCNC(=O)[C@H]1[C@@H]2C(=O)O[C@@H](c3ccccc3)[C@@H](c3ccccc3)N2[C@@H](c2ccc(OCCO)cc2)[C@]12C(=O)Nc1ccc(C#CCC(C(=O)OC)C(=O)OC)cc12 as the molecule, how does the composite z-score read?
A: The composite z-score was 0.413.

Q: Which composite z-score does the source give for C=CCN1Cc2ccccc2[C@@H]2OC(c3ccc(OCCCO)cc3)=N[C@]2(CCS(=O)(=O)c2ccccc2)C1=O here?
A: Its composite z-score is 0.772.

Q: Which composite z-score does the source give for C[N+](C)(C)CCCC[C@@H]1NC(=O)[C@H]2C[C@@H](C(=O)NCCCCCCNC(=O)CS)[C@@H](c3ccc(O)cc3)N2C1=O here?
A: The composite z-score was -0.103.

Q: For CC(=O)Nc1cc(Br)ccc1C(=O)NCc1ccccc1, which composite z-score is on record?
A: Its composite z-score is 0.265.

Q: Which composite z-score does the source give for O=C1C2C=CC(C(O)c3ccc4c(c3)OCO4)N(Nc3ccc([N+](=O)[O-])cc3)C2C(=O)N1c1ccccc1 (stereo not given) here?
A: The composite z-score was -0.0123.

Q: Which composite z-score does the source give for COc1ccc(C(O)C2C=CC3C(=O)N(C)C(=O)C3N2N(c2ccccc2)c2ccccc2)c2ccccc12 (stereo not given) here?
A: Its composite z-score is -0.278.

Q: For COc1cc2c(cc1O)C=[N+](Cc1cc3c(cc1Br)OCO3)CC2, which composite z-score is on record?
A: Its composite z-score is -0.626.
